Screens as filed in PubChem.
An excerpt weighted towards active compounds, which were near 19% of everything screened.
IL-1B inflam inh = blocks inflammasome-driven IL-1 beta release; THP-1 LPS/ATP IL-1B secretion, AlphaLISA, 16 h; hits give low values; activity change, % at 57.5 µM; hit rate 4.7% among 360,000; in the data active = activity change below about -50%; inconclusive = mostly about -30% to -49%
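THP-1 cells pretreated 1 hr with compounds (up to 57.5 uM final), then stimulated with LPS (250 ng/mL final) plus ATP (1.25 mM final); secreted IL-1B measured by AlphaLISA after 16 hr, decreased signal indicating inhibition.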
DT40 TDP1 CPT = growth inhibition of DT40 Tdp1-/-;hTDP1 cells with camptothecin (screen for TDP1 inhibitors); hit rate 12% among 420,000; AID 686979; chicken DT40 Tdp1-/-;hTDP1 cells + 20 nM CPT, ATP luminescence, 48 h; Potency, µM (series often up to 46.2 µM), usual class: inhibitors; also: nearly all actives have a fitted effect of over 55% in size
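Chicken DT40 Tdp1-/- cells stably complemented with human TDP1 were seeded at 400 cells/well in medium containing 20 nM camptothecin, exposed to pin-transferred compounds, and grown at 37 °C for at least 48 hr. Viability was read as ATP luminescence.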
HT1080 IDH1KD tx = kills HT-1080 cells with IDH1 knockdown | HT-1080 IDH1 knockdown viability, ATP luminescence, 48 h | Potency, µM (highest dose often 46.1 µM), usual class: cytotoxic | hit rate 2% among 360,000
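% activity derives from luminescence (CellTiter-Glo), normalised to DMSO and no-cell wells. HT-1080-IDH1KD cells, 750/well, had 48 h compound exposure at 37 °C.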
TDP1 cell noCPT = qHTS for Inhibitors of human tyrosyl-DNA phosphodiesterase 1 (TDP1): qHTS in cells in absence of CPT. DT40 Tdp1-/- hTDP1 cells, no CPT, ATP luminescence, 48 h. Potency, µM (series often up to 46.2 µM), most hits filed as inhibitors. hit rate 15% among 420,000. AID 686978, 2013; also: nearly all actives have a fitted effect of over 55% in size
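Growth of hTDP1-complemented DT40 Tdp1-knockout cells is measured by ATP luminescence after at least 48 hr compound exposure at 37 °C, with DMSO substituting for the 20 nM CPT used in the parallel screen.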
HT1080NT lethal = kills 2HG-producing HT-1080-NT fibrosarcoma cells; AID 686970; hit rate 1.6% among 360,000; Potency, µM (series often up to 46.1 µM), most hits filed as cytotoxic; HT-1080-NT fibrosarcoma viability, CellTiter-Glo ATP luminescence, 48 h;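 also: NT is the 2HG producing partner of a matched IDH1 knockdown line; nearly all actives have a fitted effect of over 55% in size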
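HT-1080-NT; 750 cells/well; 5% FBS RPMI; 48 h compound, 37 degrees C; CellTiter-Glo luminescence; curve fitting and curve-class assignment.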
Each line names hits and unclear results; the compound was inactive in the other large screens. Unless noted, calls follow the shape of the dose curve; as a rule, active = well fitted curve in the direction sought with a large enough effect; inconclusive = small, poorly fitted or top-dose-only effect, or another doubt; inactive = no such curve, though single readings can be large; an effect the other way counts as inactive or inconclusive.

Cc1cc(C(C)(C)C)nc2[nH]n(-c3ccccc3)c(=O)c12	none
CC1Cc2ccccc2N1C(=O)/C=C/c1cccc(F)c1 (configuration not stated)	IL-1B inflam inh -68.6
CN1C(C(=O)Nc2cccc(O)c2)=CC(c2cccs2)=NS1(=O)=O	DT40 TDP1 CPT inconclusive, TDP1 cell noCPT inconclusive
CCN(CC)S(=O)(=O)c1cc(C(=O)Oc2cccc(-c3cnc4ccccc4n3)c2)ccc1Br	DT40 TDP1 CPT inconclusive, TDP1 cell noCPT 18µM
COc1ccc(N2CCN(C(=O)CC(C)S(=O)(=O)c3ccc4c(c3)NC(=O)CO4)CC2)cc1 (configuration not stated)	DT40 TDP1 CPT 15µM, TDP1 cell noCPT 13µM
O=C1Cn2nnc(-c3ccccc3)c2C2c3ccccc3CCN12 (configuration not stated)	DT40 TDP1 CPT inconclusive, TDP1 cell noCPT inconclusive
COC(=O)c1ccc(NC(=O)CN2CCN(S(=O)(=O)c3ccc(Br)cc3)CC2)cc1	DT40 TDP1 CPT inconclusive, TDP1 cell noCPT 18µM
COc1ccc(OCC(O)CN2CCc3ccccc3C2)cc1 (configuration not stated)	none
COc1ccc2nc(NC(=O)C3CCCN(S(=O)(=O)c4cccc5nonc45)C3)sc2c1 (configuration not stated)	IL-1B inflam inh -53, DT40 TDP1 CPT inconclusive, TDP1 cell noCPT inconclusive
Cc1cccc(CNC(=O)CCCn2nc(C)c3c(C)n(-c4ccccc4)nc3c2=O)c1	TDP1 cell noCPT inconclusive
CC(=O)/C(=C(/O)c1ccccc1)c1nc2ccccc2[nH]1	none
CC(=O)N1CCc2c(sc3c2c(=O)n(-c2ccc(F)cc2)c(=O)n3Cc2cc(C)ccc2C)C1	none (no result: IL-1B inflam inh, HT1080 IDH1KD tx, HT1080NT lethal)
Cc1ccc(C(C)C)c(OCC(=O)NCC2(N3CCOCC3)CCCCC2)c1	DT40 TDP1 CPT 9.2µM, TDP1 cell noCPT 7.3µM (no result: IL-1B inflam inh, HT1080 IDH1KD tx, HT1080NT lethal)
COc1ccc(C(=O)C2CCCN(C(=O)Cn3nc(C)cc3C)C2)cc1F (configuration not stated)	none
COCCCn1cn[nH]c1=S	DT40 TDP1 CPT inconclusive, TDP1 cell noCPT 15µM
COc1ccc(N(C(=O)c2snc(C(N)=O)c2N)C(C(=O)NC2CCCCC2)c2ccc(C)o2)c(OC)c1 (configuration not stated)	DT40 TDP1 CPT 11.6µM, TDP1 cell noCPT 20.6µM
O=C(O)c1cn(-c2ccc(F)cc2)c2cc(N3CCNCC3)c(F)cc2c1=O	DT40 TDP1 CPT inconclusive, TDP1 cell noCPT 16µM
COc1ccc(C2(C(=O)Nc3ccc(OC)cc3OC)CCCC2)cc1	DT40 TDP1 CPT 13µM, TDP1 cell noCPT 23µM
COc1ccc(/C=C2\CCC(C3CCCC3)C2=O)cc1Cn1cccn1 (configuration not stated)	IL-1B inflam inh -80, DT40 TDP1 CPT 18µM, TDP1 cell noCPT inconclusive
CC(CC(=O)Nc1nccs1)c1ccccc1 (configuration not stated)	TDP1 cell noCPT inconclusive
Cc1ccc(S(=O)(=O)c2nc(Nc3ccccc3C#N)sc2Cl)cc1	DT40 TDP1 CPT inconclusive, TDP1 cell noCPT 2.6µM
CC(Sc1nnc(C2CC2)n1Cc1ccccc1)C(=O)N1CCNC1=O (configuration not stated)	none
CCOC(=O)C1C(C(=O)OCC)C(C)(C)C1N(C)C (configuration not stated)	none
CCCNC(=O)C1(C)CCN(C(=O)C(c2ccccc2)c2ccccc2)C1 (configuration not stated)	TDP1 cell noCPT inconclusive
O=C(Nc1ncc(S(=O)(=O)c2ccc([N+](=O)[O-])cc2)s1)c1cccnc1	IL-1B inflam inh inconclusive, DT40 TDP1 CPT 5.8µM, HT1080 IDH1KD tx 23µM, TDP1 cell noCPT 18µM, HT1080NT lethal inconclusive
CC1(C(=O)NCC2CC2)Cc2c(-c3ccccc3)ccnc2O1 (configuration not stated)	DT40 TDP1 CPT 9.2µM, TDP1 cell noCPT 13µM
COc1ccc2c(c1)c1nnc(SC(C)C)nc1n2C	TDP1 cell noCPT inconclusive (no result: IL-1B inflam inh)
COCC1CCN(C(=O)c2cc(COc3ccc(F)cc3Cl)on2)C1 (configuration not stated)	DT40 TDP1 CPT inconclusive, TDP1 cell noCPT inconclusive
O=C(OC1CCOC1=O)c1ccc(CO)cc1 (configuration not stated)	none
NNC(=O)c1cc2c(N3CCC(Cc4ccccc4)CC3)ncnc2s1	DT40 TDP1 CPT 16.4µM, HT1080 IDH1KD tx inconclusive, TDP1 cell noCPT 23.1µM, HT1080NT lethal inconclusive
COC(=O)c1ccc(NC(=O)CSc2nc(C)cc(=O)[nH]2)cc1	none
Fc1ccc(CNC(=S)Nc2ccc(Cl)cc2Cl)cc1	IL-1B inflam inh -100.4, DT40 TDP1 CPT inconclusive, TDP1 cell noCPT inconclusive
COc1ccc(/C=N/Nc2nc(-c3cccnc3)nc3ccccc23)cc1OC	IL-1B inflam inh -51.7, DT40 TDP1 CPT 16.4µM, TDP1 cell noCPT 3.66µM
COc1ccc(CCn2ccc(O)c(Cc3c(F)cccc3Cl)c2=O)cc1OC	none
Cn1c(=O)c2c(nc(N/N=C/c3cccnc3)n2Cc2ccccc2)n(C)c1=O	DT40 TDP1 CPT 12µM, TDP1 cell noCPT 26µM
Cc1nc(-c2ccc(C#N)cc2)cs1	none
O=C(CN1CCCC1)Nc1ccc(-c2nc3cc(NC(=O)CN4CCCC4)ccc3o2)cc1	IL-1B inflam inh -56, DT40 TDP1 CPT 18µM, HT1080 IDH1KD tx inconclusive, TDP1 cell noCPT 12µM, HT1080NT lethal inconclusive
CCC(=O)NC(c1cccs1)c1cc([N+](=O)[O-])c2cccnc2c1O (configuration not stated)	DT40 TDP1 CPT 21µM, HT1080 IDH1KD tx 13µM, TDP1 cell noCPT inconclusive, HT1080NT lethal inconclusive
Nc1nc2ccccc2n1/N=C/c1ccc(Br)cc1	DT40 TDP1 CPT inconclusive, TDP1 cell noCPT 16.4µM
CC(=O)OCC#CCSc1nc2ccccc2n1C	none
COc1ccccc1NNC(=O)c1cc(C(C)(C)C)nn1Cc1ccccc1	IL-1B inflam inh -55.6, TDP1 cell noCPT 23.1µM
CN(C)c1cc2c(cc1NS(=O)(=O)c1ccccc1)n(C)c(=O)n2C	DT40 TDP1 CPT inconclusive, TDP1 cell noCPT inconclusive
COc1ccccc1NS(=O)(=O)c1cc(NC(=S)Nc2cc(C)cc(C)c2)ccc1Cl	IL-1B inflam inh inconclusive, DT40 TDP1 CPT 12µM, TDP1 cell noCPT 5.2µM
CC12CCC(C(=O)NNC(=O)c3ccc(Br)cc3)(OC1=O)C2(C)C (configuration not stated)	none
CC(=O)Nc1cccc(-c2ccnc3c2CC(C)(C(=O)NCCc2ccccc2)O3)c1 (configuration not stated)	DT40 TDP1 CPT 5.8µM, HT1080 IDH1KD tx inconclusive, TDP1 cell noCPT 4.6µM, HT1080NT lethal inconclusive
